The full ranking holds about 16,000 sequences; the median of “e-score” is about -0.044, and the highest 2% start at about 0.38. Only a selection was taken, and the highest values are over-represented in it overall.
Biological target: T1, GST-NbGlk1(82-244) (Nicotiana benthamiana)
T1 chain: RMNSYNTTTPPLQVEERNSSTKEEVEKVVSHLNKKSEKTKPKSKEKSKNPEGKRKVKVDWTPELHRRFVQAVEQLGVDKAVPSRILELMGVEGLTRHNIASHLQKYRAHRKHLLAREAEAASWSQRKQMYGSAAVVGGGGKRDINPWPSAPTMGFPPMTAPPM
Experiment: protein-binding microarray; NbGlk1 is a Golden2-like transcription factor of Nicotiana benthamiana; high values mean tight binding
Details: protein: recombinant; tags: GST (pTH6838); dsDNA, one strand shown

Question: ACAAATCC was tested. Which binding signal did it give?
Answer: The binding signal was 0.337 ± 0.0192 E-score.

Question: How did the binding signal turn out when AGATATTC was run?
Answer: The binding signal was 0.451 ± 0.0112 E-score.

Question: How did the binding signal turn out when AACAATCT was run?
Answer: The binding signal was 0.244 ± 0.0358 E-score.

Question: For AATCTGAA, which binding signal is on record?
Answer: Its binding signal is 0.444 ± 0.0239 E-score.

Question: Which binding signal does the source give for ACAATCCG here?
Answer: The binding signal was 0.334 ± 0.019 E-score.

Question: How did the binding signal turn out when ATCAGAAA was run?
Answer: Its binding signal is 0.272 ± 0.108 E-score.

Question: AAAGCAAT was tested. Which binding signal did it give?
Answer: Its binding signal is 0.27 ± 0.0827 E-score.

Question: Which binding signal does the source give for ATACGCAT here?
Answer: The binding signal was 0.204 ± 0.0532 E-score.

Question: CAATCGCG was tested. Which binding signal did it give?
Answer: The binding signal was 0.2571 ± 0.00241 E-score.

Question: AGATCCCG was tested. Which binding signal did it give?
Answer: The binding signal was 0.32 ± 0.0375 E-score.

Question: Which binding signal does the source give for ACAATCTG here?
Answer: The binding signal was 0.404 ± 0.0106 E-score.

Question: Which binding signal does the source give for ACAATCCT here?
Answer: The binding signal was 0.302 ± 0.0343 E-score.

Question: How did the binding signal turn out when AGATCTGG was run?
Answer: The binding signal was 0.364 ± 0.0182 E-score.

Question: For AAGATCCC, which binding signal is on record?
Answer: The binding signal was 0.333 ± 0.0797 E-score.

Question: With AATCCACA as the sequence, how does the binding signal read?
Answer: The binding signal was 0.419 ± 0.00571 E-score.

Question: How did the binding signal turn out when ATTCCTTA was run?
Answer: The binding signal was 0.228 ± 0.0221 E-score.

Question: With CAATCTTA as the sequence, how does the binding signal read?
Answer: The binding signal was 0.304 ± 0.0126 E-score.

Question: How did the binding signal turn out when ATCGAGAT was run?
Answer: Its binding signal is 0.327 ± 0.0101 E-score.

Question: Which binding signal does the source give for ATCCTGTG here?
Answer: The binding signal was 0.205 ± 0.0418 E-score.

Question: ATATCCAA was tested. Which binding signal did it give?
Answer: Its binding signal is 0.407 ± 0.00723 E-score.

Question: Which binding signal does the source give for ATTACACA here?
Answer: The binding signal was 0.31 ± 0.0413 E-score.

Question: Which binding signal does the source give for ATTACGTG here?
Answer: The binding signal was 0.343 ± 0.0114 E-score.

Question: How did the binding signal turn out when AAAAGATC was run?
Answer: Its binding signal is 0.301 ± 0.0113 E-score.

Question: For ACGATACG, which binding signal is on record?
Answer: Its binding signal is 0.207 ± 0.012 E-score.

Question: For CAAAATCC, which binding signal is on record?
Answer: Its binding signal is 0.42 ± 0.00492 E-score.

Question: Which binding signal does the source give for ATCTTTTC here?
Answer: The binding signal was 0.289 ± 0.0307 E-score.

Question: CAATCCCG was tested. Which binding signal did it give?
Answer: Its binding signal is 0.284 ± 0.05 E-score.

Question: ACAAGATC was tested. Which binding signal did it give?
Answer: Its binding signal is 0.2947 ± 0.00243 E-score.

Question: ACTTGGAT was tested. Which binding signal did it give?
Answer: The binding signal was 0.263 ± 0.0442 E-score.

Question: For AATCTCAC, which binding signal is on record?
Answer: Its binding signal is 0.394 ± 0.0342 E-score.

Question: How did the binding signal turn out when AATCAAAA was run?
Answer: Its binding signal is 0.296 ± 0.0471 E-score.

Question: How did the binding signal turn out when AAATCCTG was run?
Answer: Its binding signal is 0.4223 ± 0.00332 E-score.

Question: For ATCGATAC, which binding signal is on record?
Answer: The binding signal was 0.245 ± 0.0652 E-score.

Question: Which binding signal does the source give for AGGCAGAT here?
Answer: The binding signal was 0.213 ± 0.0549 E-score.

Question: AGATATAT was tested. Which binding signal did it give?
Answer: Its binding signal is 0.316 ± 0.0185 E-score.

Question: ATCTTAAC was tested. Which binding signal did it give?
Answer: Its binding signal is 0.317 ± 0.00626 E-score.

Question: How did the binding signal turn out when ATCTTGCC was run?
Answer: Its binding signal is 0.261 ± 0.0186 E-score.

Question: Which binding signal does the source give for CAGAAATC here?
Answer: The binding signal was 0.405 ± 0.0372 E-score.

Question: With ACGATCTC as the sequence, how does the binding signal read?
Answer: The binding signal was 0.295 ± 0.0231 E-score.

Question: Which binding signal does the source give for AATCCAAG here?
Answer: The binding signal was 0.394 ± 0.00595 E-score.

Question: With ATCTAATG as the sequence, how does the binding signal read?
Answer: Its binding signal is 0.243 ± 0.0558 E-score.

Question: Which binding signal does the source give for ATCTGTAA here?
Answer: Its binding signal is 0.331 ± 0.0244 E-score.

Question: How did the binding signal turn out when ATCCAAAA was run?
Answer: Its binding signal is 0.261 ± 0.0307 E-score.

Question: With AAATCCGA as the sequence, how does the binding signal read?
Answer: The binding signal was 0.427 ± 0.0109 E-score.

Question: ATCCGGTG was tested. Which binding signal did it give?
Answer: Its binding signal is 0.295 ± 0.0985 E-score.

Question: How did the binding signal turn out when ATAAGGAT was run?
Answer: Its binding signal is 0.22 ± 0.0746 E-score.

Question: AACAGGAA was tested. Which binding signal did it give?
Answer: Its binding signal is 0.207 ± 0.0723 E-score.

Question: ATTGCGGA was tested. Which binding signal did it give?
Answer: Its binding signal is 0.359 ± 0.0313 E-score.

Question: How did the binding signal turn out when ATTACCCC was run?
Answer: Its binding signal is 0.247 ± 0.0858 E-score.

Question: For ATATATAC, which binding signal is on record?
Answer: The binding signal was 0.227 ± 0.00145 E-score.

Question: How did the binding signal turn out when AATTGGAT was run?
Answer: The binding signal was 0.2 ± 0.0585 E-score.

Question: With ATATTCTA as the sequence, how does the binding signal read?
Answer: Its binding signal is 0.25 ± 0.0067 E-score.

Question: AATCCGAT was tested. Which binding signal did it give?
Answer: The binding signal was 0.432 ± 0.00878 E-score.

Question: How did the binding signal turn out when AATCATCG was run?
Answer: Its binding signal is 0.225 ± 0.0433 E-score.

Question: Which binding signal does the source give for AAATCGCT here?
Answer: Its binding signal is 0.295 ± 0.0508 E-score.

Question: Which binding signal does the source give for ATCCAGTG here?
Answer: The binding signal was 0.221 ± 0.123 E-score.

Question: How did the binding signal turn out when ATCGTATC was run?
Answer: Its binding signal is 0.36 ± 0.0262 E-score.

Question: With CAATCGCA as the sequence, how does the binding signal read?
Answer: The binding signal was 0.23 ± 0.0233 E-score.

Question: How did the binding signal turn out when ATCCAGAA was run?
Answer: Its binding signal is 0.288 ± 0.0705 E-score.

Question: For AAATCTAC, which binding signal is on record?
Answer: Its binding signal is 0.441 ± 0.0198 E-score.

Question: ATCTTTTA was tested. Which binding signal did it give?
Answer: The binding signal was 0.259 ± 0.0767 E-score.

Question: How did the binding signal turn out when ATCCTAGC was run?
Answer: The binding signal was 0.237 ± 0.018 E-score.

Question: How did the binding signal turn out when AGTAAATC was run?
Answer: The binding signal was 0.241 ± 0.0671 E-score.

Question: Which binding signal does the source give for ACGATTCC here?
Answer: Its binding signal is 0.4 ± 0.0168 E-score.

Question: Which binding signal does the source give for ATCTGGAA here?
Answer: The binding signal was 0.351 ± 0.0575 E-score.

Question: Which binding signal does the source give for ACCAATAT here?
Answer: Its binding signal is 0.204 ± 0.0315 E-score.

Question: AGATCCAC was tested. Which binding signal did it give?
Answer: Its binding signal is 0.287 ± 0.0119 E-score.

Question: For AAATCGTT, which binding signal is on record?
Answer: The binding signal was 0.248 ± 0.085 E-score.

Question: How did the binding signal turn out when CAGATCGG was run?
Answer: The binding signal was 0.215 ± 0.0844 E-score.

Question: How did the binding signal turn out when AGATCTTG was run?
Answer: Its binding signal is 0.373 ± 0.0461 E-score.

Question: ATATGATA was tested. Which binding signal did it give?
Answer: The binding signal was 0.219 ± 0.000234 E-score.

Question: Which binding signal does the source give for ATCGTGCG here?
Answer: Its binding signal is 0.234 ± 0.00703 E-score.

Question: With ATATCAAC as the sequence, how does the binding signal read?
Answer: The binding signal was 0.287 ± 0.0867 E-score.

Question: AATTTCGT was tested. Which binding signal did it give?
Answer: Its binding signal is 0.284 ± 0.0162 E-score.

Question: Which binding signal does the source give for ATATTACG here?
Answer: Its binding signal is 0.331 ± 0.0353 E-score.

Question: How did the binding signal turn out when ATTATTAA was run?
Answer: Its binding signal is 0.205 ± 0.0755 E-score.

Question: ATTCCCTG was tested. Which binding signal did it give?
Answer: Its binding signal is 0.323 ± 0.0549 E-score.

Question: CAGATCTG was tested. Which binding signal did it give?
Answer: The binding signal was 0.38 ± 0.0481 E-score.

Question: How did the binding signal turn out when ATGGATTA was run?
Answer: The binding signal was 0.326 ± 0.0123 E-score.

Question: For ATATTCAC, which binding signal is on record?
Answer: Its binding signal is 0.208 ± 0.132 E-score.

Question: AAGATCTG was tested. Which binding signal did it give?
Answer: The binding signal was 0.362 ± 0.0161 E-score.

Question: Which binding signal does the source give for AGATTTGA here?
Answer: Its binding signal is 0.327 ± 0.0876 E-score.

Question: With ATGTGATA as the sequence, how does the binding signal read?
Answer: The binding signal was 0.231 ± 0.0239 E-score.

Question: Which binding signal does the source give for AATCTCCA here?
Answer: The binding signal was 0.389 ± 0.05 E-score.

Question: How did the binding signal turn out when AGGAGGAT was run?
Answer: Its binding signal is 0.244 ± 0.0559 E-score.

Question: How did the binding signal turn out when ATATGAGA was run?
Answer: The binding signal was 0.231 ± 0.0943 E-score.
